The nature of assay [1]: antimalarial activity against Dd2 strain (AID 2302;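 active = growth inhibition above 50% at the single 2 µM test dose, taken to imply half-maximal potency below 2 µM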;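 note: 0% = DMSO untreated growth and 100% = chloroquine plus artemisinin killed control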). As to conditions: P. falciparum Dd2 in RBCs, LDH growth readout, 72 h; at 2 µM; hits give high values.
Assay [2] can be described thus: HepG2 cytotoxicity, primary screen, cytotoxicity control for P. falciparum antimalarial project, cell-based, ATP luminescence (AID 2303;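 active = inhibition above 50%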;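 note: 0% = DMSO wells and 100% = digitonin-killed cells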). As to conditions: HepG2 viability, 24-48 h, at 10 µM, hits give high values.
The target in assay [3] is L-lactate dehydrogenase (Plasmodium falciparum (isolate CDC / Honduras)) (UniProt Q27743). In words: PfLDH activity inhibition – cell lysate, 3D7 strain, counter-screen for P. falciparum growth inhibition project (AID 2304).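 Note: 0% = vehicle and 100% = reference inhibitor.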 The note with it: P. falciparum 3D7 crude extract, LDH APAD/NBT absorbance; at 2 µM; hits give high values.
Assay [4] can be described thus: inhibition of 3D7 malaria parasite growth – strain 3D7 (AID 2306).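 Note: 0% = DMSO wells and 100% = chloroquine plus artemisinin control wells.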 The note with it: P. falciparum 3D7 erythrocytic growth, LDH absorbance, 72 h; at 2 µM; hits give high values.
For assay [5], the target named is Calcium-dependent protein kinase 1 (Plasmodium falciparum (isolate 3D7)) (UniProt P62344). Nature of the assay: PfCDPK1 kinase inhibitors, biochemical, TCAMS library (AID 1159585; cut-off not given, nearly all actives have IC50 up to about 0.98 µM;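 note: inhibitors leave more ATP so luminescence rises with inhibition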). As to conditions: recombinant PfCDPK1, Kinase-Glo ATP depletion luminescence.
Assay [6] concerns the target Plasmodium falciparum protein kinase 6 (PK6, PF3D7_1337100) (UniProt Q8IDW1). In words: PfPK6 kinase inhibitors, biochemical, TCAMS library (AID 1159586). The note with it: recombinant PfPK6, Kinase-Glo ATP depletion luminescence.
Assay [7] concerns the target Protein kinase 7 (PK7), Plasmodium falciparum 3D7 (PF3D7_0213400) (UniProt Q7YTF7). Nature of the assay: inhibition of Plasmodium PK7 catalytic activity – biochemical, TCAMS antimalarial set, Kinase-Glo luminescence (AID 1159587). As to conditions: recombinant PfPK7, Kinase-Glo ATP depletion luminescence.
For assay [8], the target named is Calcium-dependent protein kinase 4 (Plasmodium falciparum (isolate 3D7)) (UniProt Q8IBS5). Nature of the assay: PfCDPK4 kinase inhibitors, biochemical, TCAMS library (AID 1159588; cut-off not given, nearly all actives have IC50 up to about 0.91 µM). As to conditions: recombinant PfCDPK4, Kinase-Glo ATP depletion luminescence.

Among the data in PubChem BioAssay are growth inhibition, inhibition and outcome values, retold here.

Values without a mark were called inactive. For part of these data: Results with a measured potency or affinity are listed apart. The source made the active and inactive calls. Unless noted, the rule behind the calls is not given here.

L-lactate dehydrogenase (Plasmodium falciparum (isolate CDC / Honduras)), sequence (Q27743 whole entry, looked up): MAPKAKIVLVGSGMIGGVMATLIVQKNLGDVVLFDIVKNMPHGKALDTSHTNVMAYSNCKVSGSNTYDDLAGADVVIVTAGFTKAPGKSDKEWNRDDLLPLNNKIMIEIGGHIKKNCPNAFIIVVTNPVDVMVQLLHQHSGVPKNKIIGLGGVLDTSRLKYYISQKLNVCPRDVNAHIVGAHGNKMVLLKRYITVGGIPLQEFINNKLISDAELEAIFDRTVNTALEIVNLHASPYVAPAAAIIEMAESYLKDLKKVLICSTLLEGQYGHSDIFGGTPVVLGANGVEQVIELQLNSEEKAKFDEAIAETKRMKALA
Calcium-dependent protein kinase 4 (Plasmodium falciparum (isolate 3D7)), sequence (Q8IBS5 whole entry, looked up): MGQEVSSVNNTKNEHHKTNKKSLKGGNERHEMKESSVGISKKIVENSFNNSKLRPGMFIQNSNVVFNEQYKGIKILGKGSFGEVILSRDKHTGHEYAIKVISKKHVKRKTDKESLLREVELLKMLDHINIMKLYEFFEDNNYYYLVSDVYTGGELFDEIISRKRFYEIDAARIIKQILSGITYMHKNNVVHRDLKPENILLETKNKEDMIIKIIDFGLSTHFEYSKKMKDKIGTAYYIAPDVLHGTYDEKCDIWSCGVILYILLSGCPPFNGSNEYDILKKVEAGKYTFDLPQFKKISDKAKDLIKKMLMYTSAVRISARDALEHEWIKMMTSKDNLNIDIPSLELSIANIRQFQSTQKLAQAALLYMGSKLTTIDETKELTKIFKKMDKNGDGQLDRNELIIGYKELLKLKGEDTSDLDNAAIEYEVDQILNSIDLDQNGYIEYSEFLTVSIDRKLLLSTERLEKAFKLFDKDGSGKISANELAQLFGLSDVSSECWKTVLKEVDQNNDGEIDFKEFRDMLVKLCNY
Protein kinase 7 (PK7), Plasmodium falciparum 3D7 (PF3D7_0213400), sequence (Q7YTF7 1-343): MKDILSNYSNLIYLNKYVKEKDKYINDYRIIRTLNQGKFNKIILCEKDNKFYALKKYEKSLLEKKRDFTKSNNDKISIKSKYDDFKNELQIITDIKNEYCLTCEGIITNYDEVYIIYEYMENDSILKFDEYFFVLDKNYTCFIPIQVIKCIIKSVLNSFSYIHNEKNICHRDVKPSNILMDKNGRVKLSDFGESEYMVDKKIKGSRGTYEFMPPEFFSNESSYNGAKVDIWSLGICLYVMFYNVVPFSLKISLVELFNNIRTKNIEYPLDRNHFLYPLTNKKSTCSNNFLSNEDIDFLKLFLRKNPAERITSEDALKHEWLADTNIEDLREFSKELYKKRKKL
Calcium-dependent protein kinase 1 (Plasmodium falciparum (isolate 3D7)), sequence (P62344 whole entry, looked up): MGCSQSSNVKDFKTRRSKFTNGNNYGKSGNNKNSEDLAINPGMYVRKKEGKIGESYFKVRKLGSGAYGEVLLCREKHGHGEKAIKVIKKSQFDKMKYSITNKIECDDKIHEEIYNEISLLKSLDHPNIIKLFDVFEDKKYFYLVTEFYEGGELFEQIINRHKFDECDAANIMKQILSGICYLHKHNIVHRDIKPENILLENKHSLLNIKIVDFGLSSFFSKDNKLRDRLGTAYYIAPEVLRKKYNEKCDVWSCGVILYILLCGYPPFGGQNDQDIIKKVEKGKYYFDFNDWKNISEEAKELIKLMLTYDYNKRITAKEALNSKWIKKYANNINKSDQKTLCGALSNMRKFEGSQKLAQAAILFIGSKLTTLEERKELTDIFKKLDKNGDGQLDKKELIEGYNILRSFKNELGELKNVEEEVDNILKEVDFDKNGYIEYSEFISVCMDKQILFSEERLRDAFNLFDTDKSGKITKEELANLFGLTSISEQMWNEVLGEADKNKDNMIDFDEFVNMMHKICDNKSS
Plasmodium falciparum protein kinase 6 (PK6, PF3D7_1337100), sequence (Q8IDW1 1-305): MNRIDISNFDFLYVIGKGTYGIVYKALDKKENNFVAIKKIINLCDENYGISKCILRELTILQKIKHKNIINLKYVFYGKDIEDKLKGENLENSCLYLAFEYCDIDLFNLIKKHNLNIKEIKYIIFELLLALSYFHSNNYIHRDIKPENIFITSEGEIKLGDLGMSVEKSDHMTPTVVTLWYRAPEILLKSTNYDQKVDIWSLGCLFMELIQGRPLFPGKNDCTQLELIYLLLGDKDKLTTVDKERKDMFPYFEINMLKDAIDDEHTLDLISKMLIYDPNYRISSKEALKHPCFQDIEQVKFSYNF

As for `COc1ccc2nc3cc(Cl)ccc3c(N)c2c1`, the growth inhibition is 100% (active) in assay [1] and 102% (active) in assay [4]. In addition, the inhibition is 100% (active) in assay [2] and -5% in assay [3]. For the same compound, the outcome in assay [5], in assay [6], in assay [7] and in assay [8] was inactive.

For `CCOC(=O)Cc1nc(N)c(C(=O)OCC)[nH]1`, the growth inhibition in assay [1] is 24%; in assay [4], 94% (active). For the same compound, the results for the inhibition in assay [2] and in assay [3] were 2% and -1%, respectively. Besides, the result in assay [5], in assay [6], in assay [7] and in assay [8] was inactive.

Consider `CC1N=C(N)N=C(N)N1OCc1ccccc1` (stereo not drawn), for which the results for the growth inhibition in assay [1] and in assay [4] were 72% (active) and 94% (active), respectively. Besides, the inhibition in assay [2] was 62% (active); in assay [3], 7%. For the same compound, the result in assay [5], in assay [6], in assay [7] and in assay [8] was inactive.

For `Nc1c2c(nc3ccc(Oc4ccc(Cl)cc4)cc13)CCCC2`, the growth inhibition in assay [1] was 65% (active); in assay [4], 100% (active). Also, the inhibition in assay [2] was 42%; in assay [3] it was -8%. Further, the result in assay [5], in assay [6], in assay [7] and in assay [8] was inactive.

On to `Cc1ccc(NC(=O)Nc2ccc(S(=O)(=O)c3ccc(NC(=O)Nc4ccc(C)c(Cl)c4)cc3)cc2)cc1Cl`, for which the growth inhibition in assay [1] was 42%; in assay [4] it was 99% (active). Besides, the inhibition is 49% in assay [2] and 4% in assay [3]. Besides, the result in assay [5], in assay [6], in assay [7] and in assay [8] was inactive.

With `O=C(Nc1ccc2c(c1)CCN2C1CCN(Cc2ccc(C(F)(F)F)cc2F)C1)c1ccco1` (stereo not drawn), the growth inhibition in assay [1] was 94% (active); in assay [4], 91% (active). The inhibition in assay [2] is 9%; in assay [3], 1%. The outcome in assay [5], in assay [6], in assay [7] and in assay [8] was inactive.

With `COc1cc(C)nc2ccc(NC(=O)Nc3cccc4ccccc34)cc12`, the growth inhibition was 48% in assay [1] and 91% (active) in assay [4]. Further, the figures for the inhibition in assay [2] and in assay [3] were 27% and -3%, respectively. Besides, the outcome in assay [5], in assay [6], in assay [7] and in assay [8] was inactive.

As to `COc1ccc(Cl)cc1NC(=O)Nc1ccc2c(c1)CCN(C1CCC1)CC2`, the growth inhibition in assay [1] was 19%; in assay [4] it was 98% (active). The inhibition in assay [2] was 38%; in assay [3], -2%. Moreover, the outcome in assay [5], in assay [6], in assay [7] and in assay [8] was inactive.

On to `COCCn1ccc2c3c(N)nc(N)nc3ccc21`, for which the growth inhibition is 29% in assay [1] and 93% (active) in assay [4]. Further, the values for the inhibition in assay [2] and in assay [3] were 43% and -2%, respectively. The outcome in assay [5], in assay [6], in assay [7] and in assay [8] was inactive.

As for `CN(C)c1cccc2c1nc(-c1ccco1)n2CCNCc1ccccc1`, the growth inhibition in assay [1] is 97% (active); in assay [4], 98% (active). Moreover, the inhibition in assay [2] was -1%; in assay [3] it was 2%. The result in assay [5], in assay [6], in assay [7] and in assay [8] was inactive.

`N#Cc1cc([N+](=O)[O-])ccc1-n1nc(C(N)=O)n(Cc2cccc(F)c2)c1=S`: the growth inhibition in assay [1] and in assay [4] was 100% (active) in each case. Moreover, the values for the inhibition in assay [2] and in assay [3] were 6% and -4%, respectively. Also, the result in assay [5], in assay [6], in assay [7] and in assay [8] was inactive.

As to `CC(C)(C)c1ccc(NC(=O)Nc2ccc(Cn3ncc(N4CCCNCC4)c(Cl)c3=O)cc2)cc1`, the growth inhibition in assay [1] is 33%; in assay [4], 95% (active). The values for the inhibition in assay [2] and in assay [3] were -4% and -7%, respectively. In addition, the outcome in assay [5], in assay [6], in assay [7] and in assay [8] was inactive.

As for `O=C(Nc1cccc(Cl)c1)OC1CCCN2CCCCC12` (stereo not drawn), the growth inhibition was -4% in assay [1] and 85% (active) in assay [4]. Moreover, the inhibition in assay [2] is 6%; in assay [3], 1%. Moreover, the outcome in assay [5], in assay [6], in assay [7] and in assay [8] was inactive.

In the case of `COc1c(C)cc(I)cc1CNCCCNc1cc(=O)c2ccccc2[nH]1`, the growth inhibition in assay [1] was -2%; in assay [4] it was 84% (active). For the same compound, the inhibition in assay [2] is -1%; in assay [3], 2%. Also, the outcome in assay [5], in assay [6], in assay [7] and in assay [8] was inactive.

As to `COc1cc(NCC(CN)Cc2ccc3c(c2)OCO3)nc2ccccc12` (stereo not drawn), the growth inhibition was 6% in assay [1] and 94% (active) in assay [4]. For the same compound, the inhibition in assay [2] is 41%; in assay [3], 0%. Moreover, the outcome in assay [5], in assay [6], in assay [7] and in assay [8] was inactive.

Turning to `NC1CCCN(Cc2ccc(-c3cccc(-c4nc5ccc(F)cc5[nH]4)c3)cc2)C1` (stereo not drawn), the growth inhibition is 75% (active) in assay [1] and 100% (active) in assay [4]. For the same compound, the inhibition in assay [2] was 54% (active); in assay [3], 1%. Moreover, the result in assay [5], in assay [6], in assay [7] and in assay [8] was inactive.

On to `COc1ccc2c(Nc3ccc(N4CCN(C)CC4)cc3)cc(C)nc2c1`, for which the growth inhibition in assay [1] is 9%; in assay [4] it was 101% (active). Also, the results for the inhibition in assay [2] and in assay [3] were 23% and -2%, respectively. Also, the result in assay [5], in assay [6], in assay [7] and in assay [8] was inactive.

`Fc1ccc2nccc(NN=Cc3ccccc3Cl)c2c1`: the growth inhibition in assay [1] was 39%; in assay [4], 100% (active). In addition, the inhibition was 3% in assay [2] and 0% in assay [3]. For the same compound, the result in assay [5], in assay [6], in assay [7] and in assay [8] was inactive.

As for `CCc1cc(Cc2cnc(N)nc2N)cc(CC)c1OC`, the growth inhibition in assay [1] was 12%; in assay [4], 90% (active). Moreover, the figures for the inhibition in assay [2] and in assay [3] were 3% and 8%, respectively. Moreover, the result in assay [5], in assay [6], in assay [7] and in assay [8] was inactive.

On to `CN(CCCN(C)c1cc(NC(=O)c2ccc(F)cc2)ccn1)Cc1cccc(F)c1`, for which the values for the growth inhibition in assay [1] and in assay [4] were 60% (active) and 83% (active), respectively. Moreover, the inhibition in assay [2] is -5%; in assay [3], -1%. The outcome in assay [5], in assay [6], in assay [7] and in assay [8] was inactive.

`CCOC(=O)N1CCN(CCCNc2c3ccc(Cl)cc3nc3ccc(OC)cc23)CC1`: the growth inhibition in assay [1] was 100% (active); in assay [4], 101% (active). Moreover, the values for the inhibition in assay [2] and in assay [3] were 52% (active) and 3%, respectively. In addition, the result in assay [5], in assay [6], in assay [7] and in assay [8] was inactive.
